# Test results taken from PubChem BioAssay AID686979 (National Center for Advancing Translational Sciences (NCATS), 2013).
# About 50,000 (12%) of roughly 420,000 compounds were called active. Entries that show only a call come without a potency. Roughly 26% stayed inconclusive and do not appear here. This excerpt belongs to a sample that is enriched for actives. A number with no mark means an inactive call. The call rests on the fitted dose curve; in most records, active means well fitted inhibition curve with a large enough effect; inconclusive means small, poorly fitted or top-dose-only effect; inactive means flat fitted curve, though single readings scatter.
# Experiment: qHTS for Inhibitors of human tyrosyl-DNA phosphodiesterase 1 (TDP1): qHTS in cells in presence of CPT; further: nearly all actives have a fitted effect of over 55% in size
# Details: chicken DT40 Tdp1-/-;hTDP1 cells + 20 nM CPT, ATP luminescence, 48 h; series mostly up to 46.2 µM
# Summary of the method: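 Chicken DT40 Tdp1-/- cells stably complemented with human TDP1 were seeded at 400 cells/well in medium containing 20 nM camptothecin, exposed to pin-transferred compounds, and grown at 37 °C for at least 48 hr. Viability was read as ATP luminescence.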
# Potency means the concentration at half of the fitted maximal effect.
SMILES,Potency,"activity change, negative = growth inhibition"
C=CCOc1cccc(CNCc2cccnc2)c1,inactive,
CC(=O)Nc1cccc(C(=O)OCN2C(=O)c3ccccc3C2=O)c1,inactive,
Cc1ccc(CN(C(=O)c2ccccc2[N+](=O)[O-])c2ccccn2)cc1,11.6 µM (active),
COc1ccc(S(=O)(=O)NC(C)C(=O)N2CCCCCC2)cc1 (centres undefined),inactive,
N#C/C(=C\N1CCOCC1)S(=O)(=O)c1ccc(Cl)cc1,inactive,
CCCCC(=O)NC(c1ccc(OC)c(OC)c1)c1ccc2cccnc2c1O (centres undefined),1.3 µM (active),
COc1ccccc1CN1CCNC(=O)C1CC(=O)N(C)CC1CCOCC1 (centres undefined),inactive,
C=CCN1C(=O)C2(OCCCO2)c2cccc(Cl)c21,inactive,
O=c1c2cc([N+](=O)[O-])ccc2nc2n1CCC2,inactive,
CN(CC(=O)Nc1ccccc1Cl)C(=O)c1ccccc1SCC(=O)N1CCCC1,inactive,
CN(C(=O)c1c(Cl)cnn1C)C12CC3CC(CC(C3)C1)C2,inactive,
Cc1ccc(N(C)C(=O)C2CCN(S(=O)(=O)c3ccc4c(c3)CCCN4C(=O)C3CCC3)CC2)cc1,23.1 µM (active),
CCOc1c2ccc(C(=O)NC3CCCc4ccccc43)cc2nn1CC (centres undefined),inactive,
COc1cc(NC(=O)CSC(=S)N2CCCC2)c(OC)cc1Cl,29.1 µM (active),
COc1ccccc1CNC(=O)CNC(=O)c1cn(-c2ccccc2OC)c(=O)c2ccccc12,inactive,
N[C@@H](Cc1ccccc1)C(=O)N1CCOCC1,inactive,
CCCN(c1ccc(C)cc1)c1nc(=O)c2cccnc2s1,inactive,
CCOC(=O)c1ccc(NC(=O)CCn2c(=O)oc3ccccc32)cc1,inactive,
CCOC(=O)c1c(/N=C/c2cc(C)ccc2O)sc2c1CCC2,inactive,
O=C(Nc1ccccc1C(=O)N1CCCCCC1)c1ccccc1Cl,inactive,
CN(C)CCCn1c(SCc2ccc(Cl)cc2)nnc1-c1ccncc1,inactive,
COCCNC(=O)c1ccccc1NS(=O)(=O)c1ccc(C)c([N+](=O)[O-])c1,inactive,
CCOc1ccc(CCN2C(=O)c3cccnc3C2=O)cc1OCC,inactive,
Cc1oc2ncnc(N3CCCCC3)c2c1C(=O)N1CCN(c2cccc(Cl)c2)CC1,16.4 µM (active),
C=CCC1(C(=O)N(C)Cc2ccccc2)CCN(C(=O)OC(C)(C)C)CC1,14.6 µM (active),

SMILES,Potency,"activity change, negative = growth inhibition"
COc1ccc(S(=O)(=O)NCCCCOc2ccc(Cl)cc2)cc1,10.3 µM (active),
CCOc1ccc(-n2cnc3c(=O)[nH]c(N)nc32)cc1,inactive,
CC(Sc1nc2c([nH]c3ccccc32)c(=O)n1C)c1ccccc1 (centres undefined),11.6 µM (active),
CCOC(=O)C1CCN(c2c(Nc3cc(C)cc(C)c3)c(=O)c2=O)CC1,14.6 µM (active),
COc1ccc(NC(=O)COC(=O)c2ccc(NS(=O)(=O)/C=C/c3ccccc3)cc2)cc1,inactive,
CN(C)/N=C/c1cn(-c2ccccc2)nc1-c1cccnc1,inactive,
CN(C)C(CNC(=O)c1cccc(S(=O)(=O)Nc2ccc(Br)cc2)c1)c1ccco1 (centres undefined),inactive,
O=C(NCCCn1ccnc1)/C(=C\c1ccccc1F)NC(=O)c1ccccc1,inactive,
COc1ccccc1OCC(O)CN1CCOCC1 (centres undefined),inactive,
Cc1ccc(S(=O)(=O)N/N=C(\c2ccccc2)C2CC2)cc1,inactive,
O=C(O)c1ccc(Cn2c(=S)[nH]c3cc(Cl)ccc3c2=O)cc1,inactive,
COc1ccc(NS(=O)(=O)c2ccc(NC(=O)c3ccc(N(C)S(C)(=O)=O)cc3)cc2)cc1,8.2 µM (active),
Cc1cc(C)nc(-n2nc(C)cc2NC(=O)c2ccc(F)cc2F)n1,4.11 µM (active),
CC1CCCCC1NC(=O)Cn1cnc2c1c(=O)n(C)c(=O)n2C (centres undefined),inactive,
Cc1ccc(C(CNC(=O)Nc2cccc(C)c2)N2CCN(C)CC2)cc1 (centres undefined),inactive,
O=C(Nc1ccc(Br)cn1)c1ccc([N+](=O)[O-])cc1Cl,inactive,
CCOc1ccc2[nH]c(=S)sc2c1,18.4 µM (active),
O=C(c1ccc2c(c1)N(Cc1ccc(F)cc1)C(=O)CS2)N1CCOCC1,inactive,
CCC1CN(CCNC(=O)c2ccsc2)Cc2cc(OC)ccc2O1 (centres undefined),,9.24% [at 9.04 µM]
COc1cc(Cl)c(C)cc1NC(=O)COC(=O)c1cc(SC)ccc1Cl,inactive,
COc1cc(C(C)=O)ccc1OC(=O)CN1C(=O)c2ccccc2C1=O,inactive,
O=C(Nc1cccc(Cl)c1)c1cc(S(=O)(=O)N2CCCCC2)c[nH]1,inactive,
COc1ccc(C(C)=O)cc1CSc1nc2nc(C)cc(C)n2n1,inactive,
N#CCCN(C(=O)Nc1ccc(Cl)c(Cl)c1)C1CCCCC1,inactive,
O=C(O)CCCN1C(=O)c2ccccc2Sc2ncccc21,inactive,

SMILES,Potency,"activity change, negative = growth inhibition"
COCCNC(=O)c1ccc(-n2c(SCc3cccnc3)nc3ccccc3c2=O)cc1,inactive,
CC(C)=CCN1CCN(Cc2cc3ccccc3[nH]2)CC1CCO (centres undefined),inactive,
CCOC(=O)C1=C(COC(=O)[C@H](C)NS(=O)(=O)c2ccccc2F)NC(=O)NC1C (some centres undefined),inactive,
CC1CN(C(=S)Nc2ccc(Br)cc2Cl)CC(C)O1 (centres undefined),inactive,
Cn1cncc1COC(=O)c1ccc(Cl)cc1,inactive,
Cc1cc(=O)oc2c(C)c(OCC(=O)NCCc3ccc(S(N)(=O)=O)cc3)ccc12,inactive,
Cc1cc(C)c(NC(=O)C[N+](C)(C)CC(O)COc2cccc3ccccc23)c(C)c1 (centres undefined),18.4 µM (active),
C/C=C(\C)C(=O)O[C@H]1CC(C)=C2C(=O)C=C(C)C2[C@@H]2OC(=O)[C@@](C)(OC(=O)C=C(C)C)C21 (some centres undefined),,-19.3% [at 9.04 µM]
O=C(CN1C(=O)NC2(CCCC2)C1=O)Nc1cc(C(F)(F)F)ccc1N1CCOCC1,inactive,
COc1cc2c(cc1OC)CN(C(=O)c1cc(=O)c3ccccc3o1)CC2,4.11 µM (active),
Nc1ccc2[nH]c(=S)sc2c1,inactive,
O=C1c2ccccc2C(O)N1Cc1ccccc1 (centres undefined),inactive,
O=C(CC(c1cccs1)N1Cc2ccccc2C1=O)Nc1ccc(F)cc1F (centres undefined),20.6 µM (active),
CCOC(=O)CC(=O)CSc1nc(-c2ccccc2)cc(-c2ccc(Cl)cc2)c1C#N,inactive,
O=C(NCc1ccccc1Cl)C(=O)NCC1CCCN1S(=O)(=O)c1cccs1 (centres undefined),inactive,
CCC(=O)OCc1c(C(F)(F)F)nn(C)c1Oc1cccc(C(F)(F)F)c1,inactive,
O=c1[nH]snc1-c1c(Cl)cccc1Cl,inactive,
CCc1noc(C)c1C(=O)N1CCN(S(=O)(=O)c2cccc(C(F)(F)F)c2)CC1,inactive,
COCC(=O)N(C)C[C@H]1Oc2cc(Br)ccc2S(=O)(=O)N([C@H](C)CO)C[C@H]1C,inactive,
COc1ccc(OC)c(C(O)c2nc3ccccc3n2C)c1 (centres undefined),inactive,
COc1ccc(CC(=O)N2N=C(C)CC2(O)C(F)(F)F)cc1 (centres undefined),2.91 µM (active),
COc1ccccc1C(=O)NCCC(=O)NCC(c1ccco1)N1CCCCC1 (centres undefined),inactive,
Cc1cccc(N(C(=O)c2sc(C)nc2C)C(C(=O)NCC2CCCO2)c2ccccc2)c1 (centres undefined),inactive,
CCCc1nc(-c2cc3cc(C)ccc3[nH]c2=O)no1,inactive,
